# Experimental data published in PubChem BioAssay (NCI).
# This is part of a sample that, as a whole, favours compounds with a hit. Of some 83,000 tested, about 20% had one in any assay.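 Cell lines were cultured in 96-well plates, exposed to a single compound concentration, and assessed for percent growth 48 hours later.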 Values without a mark were called inactive. Calls of active or inactive are those of the source. How the source made its calls: active means growth percent below 10; inactive means the rest.
# Assays:
# Assay in all cases: NCI-60 one-dose screen, 48 h (100 = growth as untreated, 0 = no growth, -100 = all killed)
# DU-145 prostate = details: 10 µM unless noted
# K-562 leukemia = details: 10 µM unless noted
# MALME-3M melanoma = details: 10 µM unless noted
# MDA-MB-231 breast = details: 10 µM unless noted
# RXF 393 renal = details: 10 µM unless noted
# SF-268 CNS = details: 10 µM unless noted
# SF-295 CNS = details: 10 µM unless noted
# SF-539 CNS = details: 10 µM unless noted
# UACC-257 melanoma = details: 10 µM unless noted
# M14 melanoma = details: 10 µM unless noted
# HCT-15 colon = details: 10 µM unless noted
# HT29 colon = details: 10 µM unless noted
# SNB-75 CNS = details: 10 µM unless noted
# SNB-19 CNS = details: 10 µM unless noted
# U251 CNS = details: 10 µM unless noted
# PC-3 prostate = details: 10 µM unless noted
# SK-MEL-5 melanoma = details: 10 µM unless noted
# UACC-62 melanoma = details: 10 µM unless noted
# LOX IMVI melanoma = details: 10 µM
# SK-MEL-28 melanoma = details: 10 µM unless noted
Compound,growth (DU-145 prostate),growth (K-562 leukemia),growth (MALME-3M melanoma),growth (MDA-MB-231 breast),growth (RXF 393 renal),growth (SF-268 CNS),growth (SF-295 CNS),growth (SF-539 CNS),growth (UACC-257 melanoma),growth (M14 melanoma),growth (HCT-15 colon),growth (HT29 colon),growth (SNB-75 CNS),growth (SNB-19 CNS),growth (U251 CNS),growth (PC-3 prostate),growth (SK-MEL-5 melanoma),growth (UACC-62 melanoma),growth (LOX IMVI melanoma),growth (SK-MEL-28 melanoma)
C#CCOc1cc(N(CC)CC)ccc1C(C(=O)NC(C)(C)C)N(C(=O)C1CCc2cc(F)ccc2O1)c1ccc(Br)cc1 (stereo not given),97.1%,41.1%,92.6%,61.6%,103%,92.8%,96.4%,81.1%,87.8%,68.3%,65.4%,77.3%,98.9%,91.5%,87.2%,38.8%,81%,61%,35.9%,80.2%
COC(=O)C[C@](O)(CCCC(C)(C)O)C(=O)O[C@H]1C(OC)=C[C@@]23CCCN2CCc2cc4c(cc2[C@@H]13)OCO4,-11.7% (active),4.68% (active),-43.8% (active),-20.4% (active),-31.8% (active),-6.53% (active),-22.8% (active),-50.8% (active),-28.2% (active),-71.4% (active),0.83% (active),-48.3% (active),-48.9% (active),-26.8% (active),-23.4% (active),-15.1% (active),-71.9% (active),-18.5% (active),-82.4% (active),-35.4% (active)
O=C(COc1ccc(NC(=O)Nc2ccc(Cl)c(Cl)c2)cc1)N=Nc1c(O)[nH]c2ccccc12,-42.7% (active),5.06% (active),-79.3% (active),-66.8% (active),-52.7% (active),-5.94% (active),-48.9% (active),-86.3% (active),-44.5% (active),-76.5% (active),56.1%,-45.9% (active),-39.5% (active),-24.5% (active),-87.7% (active),-44.6% (active),25.2%,-56.5% (active),,-90.4% (active)
COc1ccc(C(=O)/C=C/c2ccc(Oc3nc(Nc4ccc(F)cc4)nc(N(C)C)n3)c(OC)c2)cc1,51.7%,26.4%,79%,53.9%,50.6%,51.8%,51.5%,26.8%,42.5%,65.1%,33.8%,59%,66.4%,63.4%,11.4%,50.5%,32.9%,41%,,76.7%
COc1cc2oc(-c3cccc(C(=O)Nc4ccc(Cl)cc4)c3)cc(=O)c2c(OCCNC(=O)[C@@H](N)CCC(=O)O)c1OC,86.9%,32.2%,76.1%,30.5%,9.77% (active),94.7%,86.4%,75.4%,100%,16.7%,78%,50.6%,86.4%,93.6%,87.4%,79%,83.6%,100%,,78.8%
C#CCOc1ccc(/C=N/Nc2nc(-c3cc4cc(Br)ccc4oc3=O)cs2)cc1OC,69.1%,58%,59.4%,36.3%,58.1%,59.6%,24.2%,25.1%,86.4%,79.4%,85.4%,36.1%,84.5%,49.6%,12.5%,74.2%,87.1%,57.5%,,78.2%
COc1cc(C2CC(c3ccc(S(=O)(=O)NCCNc4nc(Nc5ccc(F)cc5)nc(N(C)C)n4)cc3)=Nc3c(N)nc(N)nc3N2)cc(OC)c1OC (stereo not given),103%,47.2%,84.4%,43.7%,74%,82.8%,94%,86%,97.9%,101%,92.5%,96.5%,82.8%,67.5%,69.6%,86.3%,64.2%,76.4%,66.9%,88.1%
O=C(N=Nc1c(O)[nH]c2ccc([N+](=O)[O-])cc12)c1ccc2nc(-c3ccccc3)[nH]c2c1,57.9%,48.1%,30.7%,59.5%,74.6%,53.3%,102%,6.74% (active),84.6%,83.8%,105%,110%,95.7%,43.6%,34.8%,53.3%,97.7%,75.5%,,60.8%
C=C1CCC2C3(C)COC(c4cccc(F)c4)OC3CCC2(C)C1C/C=C1/C(=O)OCC1O (stereo not given),4.04% (active),10.5%,-41.9% (active),-32.8% (active),-70.5% (active),67.9%,2.97% (active),-72.5% (active),-28.8% (active),-40.7% (active),-23.6% (active),-1.9% (active),54.1%,30.1%,-90% (active),-17.5% (active),-19.3% (active),2.91% (active),,-26.2% (active)
COc1ccc(C(=O)/C=C/c2ccc(OC)c(OCc3ccccc3)c2)cc1OC,15.4%,13.2%,74.1%,17.9%,-10.4% (active),21.1%,69%,-27.2% (active),42.7%,34.6%,1.81% (active),5.47% (active),39.7%,17.3%,7.69% (active),25.1%,31.9%,14.8%,-26% (active),39.8%
COc1cc2oc(-c3cccc(C(=O)Nc4ccc(Cl)cc4)c3)cc(=O)c2c(OCC(=O)N[C@@H](Cc2ccccc2)C(=O)O)c1OC,111%,96.5%,107%,96.1%,111%,110%,111%,99.3%,104%,109%,112%,112%,112%,98.2%,109%,97.5%,96.1%,97.8%,83.4%,95.5%
OCNc1ccc(-n2cnc3cc(-c4ccc(O)cc4)ccc32)cc1C(F)(F)F,28.6%,17.2%,26.6%,38.6%,47.5%,24.7%,4.48% (active),23.5%,58.4%,11.9%,15.5%,21.2%,17.6%,35.2%,16.8%,45.6%,3.27% (active),33.5%,,27.5%
COc1cc(/C=C/C(=O)c2ccc(C)cc2)ccc1Oc1nc(Nc2ccc(F)cc2)nc(N(C)C)n1,50.1%,26.8%,69%,31.2%,47.8%,47.1%,30%,-31.9% (active),41.3%,56.9%,17.3%,44.1%,50.8%,23.4%,11.3%,50.8%,30.5%,42.1%,,73.4%
Cn1cc(-c2nnc(N)nc2-c2c[nH]c3ccc(Br)cc23)c2cc(Br)cnc21,75.8%,26.7%,69%,55.8%,17.1%,71.3%,63.5%,63.6%,83.4%,57.2%,22.4%,16.6%,32%,65.5%,62.4%,38.5%,68%,46.3%,58.7%,43.6%
CCOC(=O)COc1c(OC)c(OC)cc2oc(-c3cccc(C(=O)Nc4ccc(Cl)cc4)c3)cc(=O)c12,64%,23.2%,52%,50.7%,75.6%,56.1%,38.2%,59.8%,77.2%,33.9%,21.5%,22.9%,34.6%,62.3%,39.9%,41.1%,22.3%,55.1%,,68.6%
C=CC(=O)Nc1ccc(C)c(Oc2ccc(Cl)cc2)c1,68.6%,53.2%,73.8%,44.1%,38.5%,57.1%,58%,30.2%,66.6%,72.3%,49.7%,60.2%,-8.04% (active),38%,36.5%,56%,53%,41.6%,,72%
